# Laboratory results published in PubChem BioAssay AID624414 (National Center for Advancing Translational Sciences (NCATS), 2012).
# Out of some 410,000 compounds screened, about 480 (0.12%) were called active. Rule as the data show it: active = activation above about 50%; inconclusive = mostly about 30% to 49%; inactive = weaker than that. For the sample, actives were picked, then their nearest neighbours and some compounds at random.
# Molecular target: Mucolipin-1 (Homo sapiens) (UniProt Q9GZU1)
# Experiment: qHTS for Agonists of the Human Mucolipin Transient Receptor Potential 1 (TRPML1); also: 0% is about no effect
# Settings: TRPML1-expressing cells, Ca2+ dye fluorescence, FDSS; stronger effect = higher value
# In short: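 Tet-induced TRPML1-DL cells, 1,500 per well, cultured overnight, were loaded with a no-wash Ca2+ dye for 45–90 min. Calcium fluorescence was recorded on the FDSS for 110 s after compound addition, before the EC80 agonist (4 uM 54-4) was added.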
# Chain of Mucolipin-1 (Homo sapiens) (Q9GZU1 whole entry, looked up): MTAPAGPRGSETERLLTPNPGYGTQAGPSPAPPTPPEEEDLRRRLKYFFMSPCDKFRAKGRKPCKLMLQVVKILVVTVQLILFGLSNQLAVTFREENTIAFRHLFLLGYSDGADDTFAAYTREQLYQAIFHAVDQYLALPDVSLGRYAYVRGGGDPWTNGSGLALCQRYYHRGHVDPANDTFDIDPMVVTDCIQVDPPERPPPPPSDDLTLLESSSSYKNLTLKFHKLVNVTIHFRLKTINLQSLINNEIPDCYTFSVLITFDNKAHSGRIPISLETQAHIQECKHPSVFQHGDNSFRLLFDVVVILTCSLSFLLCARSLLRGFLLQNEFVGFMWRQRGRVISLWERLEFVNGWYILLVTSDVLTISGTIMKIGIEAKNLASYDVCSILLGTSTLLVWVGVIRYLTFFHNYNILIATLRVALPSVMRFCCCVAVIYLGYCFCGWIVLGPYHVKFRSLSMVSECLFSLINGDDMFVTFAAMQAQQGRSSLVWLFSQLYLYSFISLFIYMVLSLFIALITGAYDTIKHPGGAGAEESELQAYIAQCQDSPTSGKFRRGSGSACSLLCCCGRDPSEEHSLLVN
row,Structure (SMILES),activation
1,CN(C)c1ccc(C=Nc2ccc(/C=C/c3ccnc4ccccc34)cc2)cc1,1.17% (inactive)
2,O=C1COc2ccc(-c3csc(-c4ccc(Cl)cc4)n3)cc2N1,-0.602% (inactive)
3,C=C1C=C(C(F)F)n2ncc(C(=O)NCCc3ccccc3OC)c2N1,-1.28% (inactive)
4,CN(C)c1ccc(NC(=O)CSc2nc(-c3ccco3)cc(C(F)(F)F)n2)cc1,0.776% (inactive)
5,COc1ccc(Br)cc1C1C2C=CCC(C)C2C(=O)N1Cc1ccccc1 (stereo not drawn),1.3% (inactive)
6,CC(=O)c1ccc(NS(=O)(=O)c2ccc(-c3cc(C)no3)s2)cc1,-0.182% (inactive)
7,CC(C(=O)N1CCc2ccccc21)N(C)CC(=O)Nc1ccc(F)cc1 (stereo not drawn),51.7% (active)
8,CC(=O)N1CCN(CC(c2ccccc2)c2ccccc2)CC1,-0.726% (inactive)
9,O=C(Nc1ccc([N+](=O)[O-])cc1)c1cnn2c1NC(=C1CC1)C=C2C(F)F,-0.353% (inactive)
10,COc1cc(NS(=O)(=O)c2cccs2)cc(OC)c1,-1.48% (inactive)
11,CCCCSc1ncnc2c1sc1nc(N3CCOCC3)c3c(c12)CCCC3,0.201% (inactive)
12,OCCNc1ncnc2oc(-c3ccco3)c(-c3ccco3)c12,0.995% (inactive)
13,Cc1cccc(CN2Cc3cccc4c3[C@H](C=CC4)CC2=S)c1,-0.678% (inactive)
14,O=C(c1ccc2c(c1)N(Cc1ccccc1F)C(=O)c1ccccc1S2(=O)=O)N1CCOCC1,-0.566% (inactive)
15,Cc1cccc(N2CCN(C(=O)CCn3c(=O)c4cccn4c4cccnc43)CC2C)c1 (stereo not drawn),0.62% (inactive)
16,Clc1cccc[n+]1CCCC[n+]1ccccc1Cl,-0.384% (inactive)
17,COc1ccc(C(=O)NCC(c2ccc(N(C)C)cc2)N2CCc3ccccc32)c(OC)c1 (stereo not drawn),-0.0968% (inactive)
18,O=C(Cc1ccc(Cl)cc1)Nc1ccc2nn(-c3ccc(Cl)cc3)nc2c1,-0.688% (inactive)
19,CC1CC(C)CN(c2oc(-c3ccc(OCc4ccc(Cl)cc4)cc3)nc2C#N)C1 (stereo not drawn),-0.254% (inactive)
20,COc1ccc(-c2cc(C(=O)Nc3sc4c(c3C(N)=O)CCCC4)no2)cc1,0.03% (inactive)
21,CC1(C)CC(=O)c2cc(C(=O)NCc3ccccc3)c(=O)[nH]c2C1,-0.38% (inactive)
22,CCCN1CCC(=O)N(C(CSc2ccc(C)cc2)Cc2ccccc2)CC1 (stereo not drawn),1.24% (inactive)
23,O=C(CSc1nccn1Cc1ccc(Cl)cc1)NCc1ccccc1,-1.21% (inactive)
24,C=CCNC(=O)c1ccc2nc(-c3ccco3)c(-c3ccco3)nc2c1,-0.254% (inactive)
25,COc1ccc(S(=O)(=O)c2c(Nc3cccc(Cl)c3)sc(C(=O)c3ccccc3)c2N)cc1,14.6% (inactive)
26,Cn1nnnc1SCC(=O)N1CCN(C(c2ccccc2)c2ccccc2)CC1,2% (inactive)
27,Oc1ccccc1CN1CCN(C(c2ccccc2)c2ccccc2)CC1,84.3% (active)

row,Structure (SMILES),activation
1,CC(=O)Nc1ccc(S(=O)(=O)N2N=NC3C2C2CC4C3(CN(C(=O)OC(C)(C)C)S4(=O)=O)O2)cc1 (stereo not drawn),0.118% (inactive)
2,COc1ccccc1C(c1nnnn1CC1CCCO1)N1CCN(c2ccccc2)CC1 (stereo not drawn),1.14% (inactive)
3,O=C(Nc1ccccc1)c1ccccc1OCc1ccccc1,0.0539% (inactive)
4,CCN1/C(=C/c2ccc3ccc(C)cc3[n+]2CC)Sc2ccccc21,70.1% (active)
5,CS(=O)c1ccc(/C=C2\C=Cc3ccccc32)cc1 (stereo not drawn),-0.666% (inactive)
6,O=C(CSc1ncc(-c2ccccc2)[nH]1)Nc1ccc(F)cc1F,2.97% (inactive)
7,CCOc1ccccc1N(CC)C(=O)c1cc2ccc3cccnc3c2[nH]1,1.16% (inactive)
8,CCN(CC)c1ccc2cc(C(N)=O)/c(=N\NC(=O)c3ccncc3)oc2c1,81% (active)
9,Cc1csc(NCC(=O)c2c[nH]c3ccccc23)n1,-0.545% (inactive)
10,CN(C)c1ccc(/C=N\Nc2ccc([N+](=O)[O-])cc2[N+](=O)[O-])cc1Cl,-0.0634% (inactive)
11,COc1ccccc1CN1CCC(CNC(=O)c2cnn(-c3cccc(Cl)c3)c2C2CCN(C(=O)OC(C)(C)C)CC2)CC1,1.58% (inactive)
12,COC(=O)C1=C(c2ccccc2)c2ccccc2S(=O)(=O)N1CC(=O)Nc1ccccc1C(F)(F)F,1.11% (inactive)
13,O=C1C[C@H]2C=CCc3cccc(c32)CN1Cc1ccccc1,-0.974% (inactive)
14,OC(Cc1ccc2ccccc2n1)c1ccc(Cl)c(Cl)c1 (stereo not drawn),0.0951% (inactive)
15,CCOC(=O)c1ccc(NC(=O)CC2C(=O)N(c3ccccc3)C(=O)N2Cc2cccs2)cc1 (stereo not drawn),0.378% (inactive)
16,C=C1C=C(C)n2ncc(C(=O)Nc3ccccc3O)c2N1,-0.539% (inactive)
17,Cc1cc(C)cc(NC(c2nnc(-c3cccc(F)c3)o2)c2ccc(F)cc2Cl)c1 (stereo not drawn),0.152% (inactive)
18,Cc1ccc(Cn2cnc3c(cnn3C(C)(C)C)c2=O)c(F)c1,1.07% (inactive)
19,CCCCCCCNc1ccc(/C=C/c2ccnc3ccccc23)cc1,6.43% (inactive)
20,CCc1ccc(C2CC(=O)c3c([nH]c(C(=O)OCc4ccc(C)cc4)c3C)C2)cc1 (stereo not drawn),1.69% (inactive)
21,CN(N=O)c1ccc(C=C2c3ccccc3-c3ccccc32)cc1,-0.127% (inactive)
22,CN(C(=O)CN(CCO)CC(=O)N(C)C(C)(C)Cc1ccccc1)C(C)(C)Cc1ccccc1,51.2% (active)
23,Cc1cccc(-n2c(=O)c3c(c4cc(C)ccc4n3C)n(CC(=O)Nc3ccccc3Cl)c2=O)c1,1.58% (inactive)
24,COc1ccccc1NC(=O)CSC1=Nc2ccccc2C2=NC(CC(=O)NCc3cccs3)C(=O)N12 (stereo not drawn),3.51% (inactive)
25,Cc1ccc(-c2nnc3ccc(SCC(N)=O)nn23)cc1,-0.578% (inactive)
26,CN(C)c1cccc2ccccc12,-0.266% (inactive)
